Laboratory results reported in PubChem BioAssay AID1851 (National Center for Advancing Translational Sciences (NCATS), 2009).
Hit rate of the full screen: of about 16,000 compounds, about 2,600 (16%) were called active. Another 20% or so got no clear call; they are omitted. Only a sample is shown. Unmarked numbers belong to inactive results. Calls follow the shape of the dose curve; as a rule, active = well fitted curve in the direction sought with a large enough effect; inconclusive = small, poorly fitted or top-dose-only effect, or effect the other way; inactive = no such curve, though single readings can be large or run the other way.
% is scaled to controls: 0 for no effect and ±100 for the full control effect.

The compounds below were run against Cytochrome P450 2D6 (Homo sapiens) (UniProt P10635) (assay: Cytochrome panel assay with activity outcomes). Conditions: recombinant CYP, pro-luciferin dealkylation, luminescence, p450-cyp2d6; series mostly up to 57.1 µM.
Chain of Cytochrome P450 2D6 (Homo sapiens) (P10635 whole entry, looked up): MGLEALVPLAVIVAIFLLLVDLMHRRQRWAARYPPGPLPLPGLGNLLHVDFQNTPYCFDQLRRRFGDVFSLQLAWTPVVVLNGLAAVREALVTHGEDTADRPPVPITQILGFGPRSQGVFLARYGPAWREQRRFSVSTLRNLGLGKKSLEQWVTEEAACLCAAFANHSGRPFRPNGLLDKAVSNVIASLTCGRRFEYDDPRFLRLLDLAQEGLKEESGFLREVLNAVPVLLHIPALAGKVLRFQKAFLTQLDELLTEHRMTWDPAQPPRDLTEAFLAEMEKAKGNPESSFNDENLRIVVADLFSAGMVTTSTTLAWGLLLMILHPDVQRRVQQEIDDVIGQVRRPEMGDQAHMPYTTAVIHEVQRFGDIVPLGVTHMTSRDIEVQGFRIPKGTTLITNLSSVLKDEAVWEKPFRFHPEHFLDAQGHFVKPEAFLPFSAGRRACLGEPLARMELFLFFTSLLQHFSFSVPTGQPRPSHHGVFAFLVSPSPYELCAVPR
O=C(O)[C@H]1CCCC[C@@H]1c1c2ccc(=O)c(O)c-2oc2c(O)c(O)ccc12 gave an activity, negative = inhibition of -0.179% [at 11.4 µM]. N#Cc1cccc(-c2nc(Nc3ccccc3)c3ccccc3n2)c1 was tested, and the AC50 was “inactive”. For COc1cc(NC(=O)c2cc3ccccc3o2)c(OC)cc1Br, the AC50 was “inactive”. With Cc1ccc(S(=O)(=O)N[C@H](C(=O)Oc2ccc3c(C(F)(F)F)cc(=O)oc3c2)c2ccccc2)cc1 the AC50 was “inactive”. In the case of N#Cc1c2c(c(-n3cnc4ccccc43)n3c1nc1ccccc13)CCC2, the AC50 was “inactive”. For Cc1cc(C)c(C#N)c(SCc2cc3c(cc2Cl)OCO3)n1, the AC50 was 8.91 µM (active). For COc1cccc(CNC(=O)C2CCN(S(=O)(=O)N3CCCCC3)CC2)c1, the AC50 was “inactive”. For COc1cccc(Nc2ncc3nc(C)c(=O)n(-c4ccccc4)c3n2)c1, the AC50 was “inactive”. With COc1cc(OC)c2c(c1Cl)O[C@@]1(C2=O)[C@H](C)CC(=O)C[C@@H]1OC the AC50 was “inactive”. For O=C(c1ccc2c(c1)N(Cc1ccccc1)C(=O)CS2)N1CCOCC1, the AC50 was “inactive”. With CC(NC(=O)c1ccc(N2CCCC2=O)cc1)c1ccccc1 (stereo not given) the AC50 was 7.94 µM (active). With COc1ccc(CCNC(=O)C2CCN(S(=O)(=O)N3CC(C)CC(C)C3)CC2)cc1OC (stereo not given) the AC50 was “inactive”. In the case of CC(C)(C)c1ccc(C(=O)NC(Cc2ccccc2)C(=O)O)cc1 (stereo not given), the AC50 was “inactive”. C=C1c2cccc(O)c2C(O)=C2C(=O)[C@@]3(O)C(O)=C(C(N)=O)C(=O)[C@@H](N(C)C)[C@@H]3[C@@H](O)[C@H]12 was tested, and the AC50 was “inactive”. In the case of C/C(=N\NC(=O)c1ccccc1C)c1ccc(NC(=O)c2cccs2)cc1, the AC50 was “inactive”. In the case of CC(C)(C)c1ccc(C(=O)c2c[nH]c(C(=O)NCCCn3ccnc3)c2)cc1, the AC50 was 5.01 µM (active). For COc1ccc([C@@H]2CC(=O)c3c(O)cc(O[C@H]4O[C@@H](CO[C@H]5O[C@@H](C)[C@@H](O)[C@@H](O)[C@@H]5O)[C@@H](O)[C@@H](O)[C@@H]4O)cc3O2)cc1O, the AC50 was “inactive”. Cc1noc(C)c1COc1cccc(C(=O)OCC(=O)N2CC(=O)Nc3ccccc32)c1 was tested, and the AC50 was “inactive”. For CC(C)NC[C@H](O)c1cc(O)cc(O)c1, the AC50 was “inactive”. COc1ccccc1CNC(=O)C/C(C)=N/NC(=O)Cc1ccccc1 was tested, and the AC50 was “inactive”. Compound CC(C)(CO)N1CCN(C(=S)Nc2ccccc2)CC1 has an activity, negative = inhibition of -13.1% [at 11.4 µM]. With Cn1nc(C(F)(F)F)c(/C=N/OCc2c(Cl)cccc2Cl)c1Cl the AC50 was “inactive”. With CCS(=O)(=O)N1CCC[C@H]2CN3CCc4cc(OC)ccc4[C@@H]3C[C@@H]21 the AC50 was “inactive”. With O=C(N/C(=C/c1ccco1)C(=O)N1CCCCCC1)c1cccs1 the AC50 was “inactive”. Work on Nc1nc(-c2cc(-c3cccc4ccccc34)nc(N)n2)cc(-c2cccc3ccccc23)n1 yielded an activity, negative = inhibition of -0.19% [at 11.4 µM]. Cc1noc(C)c1-c1cncnc1NCCN1CCOCC1 was tested, and the AC50 was “inactive”. With Cc1ccccc1-c1nccc(-n2ccnc2)n1 the AC50 was 10 µM (active). For CC1=CC2=NC(=O)CC(C)(C(=O)N(CC(=O)NC(C)(C)C)Cc3cccs3)N2C=C1 (stereo not given), the AC50 was “inactive”. With Cc1cc(N)n(-c2ccccc2)n1 the AC50 was “inactive”. Compound CC(CO)(CO)Nc1ncnc2ccccc12 has an activity, negative = inhibition of -4.58% [at 11.4 µM]. O=C(O)CCCSc1nc2ccccc2s1 gave an activity, negative = inhibition of -8.66% [at 11.4 µM]. In the case of COCCn1c(=O)c(-c2cc(F)cc(F)c2)nc2cncnc21, the AC50 was “inactive”. For COc1ccccc1C(c1nnnn1C(C)(C)C)N1CCCc2ccccc21 (stereo not given), the AC50 was “inactive”. COc1ccc2[nH]cc(CCNc3ncnc4ccc(-c5ccccc5CN(C)C)cc34)c2c1 was tested, and the AC50 was 10 µM (active). With Cc1ccc(S(=O)(=O)N[C@H]2COC(=O)C/C=C\[C@@H](C)[C@H](NS(=O)(=O)c3ccc(C)cc3)COC(=O)C/C=C\[C@H]2C)cc1 the activity, negative = inhibition was 4.7% [at 11.4 µM]. In the case of N#Cc1cccc(-c2nccc(NCc3cccs3)n2)c1, the AC50 was 20 µM (active). For COc1ccc(-c2nnc(SCc3cccc(C)c3)n2N)cc1, the AC50 was 14.1 µM (active). Cc1cc(C)c(C#N)c(SCC(=O)c2ccc(Cl)cc2Cl)n1 was tested, and the AC50 was “inactive”. CCCCCn1c(CN2CCCCC2C)nc2c1c(=O)n(C)c(=O)n2C (stereo not given) was tested, and the AC50 was 14.1 µM (active). In the case of COc1cc(-c2nnc(SCC(=O)Nc3ccc4c(c3)OCCO4)o2)cc(OC)c1OC, the AC50 was “inactive”. In the case of COCCNc1ncncc1-c1c(C)noc1C, the AC50 was “inactive”. In the case of CCCC(C(=O)Nc1nccs1)c1ccccc1 (stereo not given), the AC50 was 25.1 µM (active). Cc1ccc(Oc2ncc(CN3CCOCC3)s2)cc1 was tested, and the AC50 was “inactive”. In the case of O=[N+]([O-])c1ccc(C2CCCC/C2=N\OCc2cccc(F)c2)c([N+](=O)[O-])c1 (stereo not given), the AC50 was “inactive”. With CCCCC1=NN2C(=N)CC(=O)N=C2S1 the AC50 was “inactive”. With CN(C)c1ncc2nc(-c3ccccc3)c(=O)n(C3CC3)c2n1 the AC50 was “inactive”. For COC(=O)c1ccccc1NC(=O)c1c(Br)cnn1C, the AC50 was “inactive”. O=C(COc1ccc([N+](=O)[O-])cc1)NCc1ccccc1 was tested, and the AC50 was “inactive”. With CCn1c(=O)c2c(O)cc(=O)oc2c2ccccc21 the AC50 was “inactive”. In the case of CC(=O)OC[C@@H]1O[C@@H](O/N=C2/C[C@@H](O)[C@@H](O)[C@@H]3[C@@H]4C(=O)N(C5CCCCC5)C(=O)[C@H]4CC[C@H]23)[C@H](OC(C)=O)[C@H](OC(C)=O)[C@@H]1OC(C)=O, the AC50 was 3.98 µM (active). O=C(NCc1cn(-c2ccccc2)nc1-c1ccccc1)c1cc([N+](=O)[O-])cc([N+](=O)[O-])c1 was tested, and the AC50 was “inactive”. With Nc1nonc1-c1nc2ccccc2n1Cc1ccc(F)cc1Cl the AC50 was “inactive”. In the case of COC(=O)c1sc2ncccc2c1OCc1c(Cl)cccc1Cl, the AC50 was “inactive”. c1ccc2c(-c3c[nH]c4ccccc34)c3ccccc3nc2c1 was tested, and the AC50 was 10 µM (active). In the case of FC(F)(F)c1nc(-c2ccncc2)ncc1-c1nnnn1-c1ccccc1, the AC50 was “inactive”. For Fc1ccc(C2CC(c3ccco3)=NN2c2ccccc2)cc1 (stereo not given), the AC50 was 8.91 µM (active). NC[C@](O)(CS(=O)(=O)O)c1ccc(Cl)cc1 was tested, and the AC50 was “inactive”. C#CCSc1nc(Cc2ccc(Cl)cc2)nc2ccccc12 was tested, and the AC50 was “inactive”. For CCOC(=O)c1cc(-c2ccccc2)sc1NC(=O)C(C)(C)C, the AC50 was “inactive”. With Cn1cccc1C(=O)N1CCC[C@@]2(CCN(Cc3cc(C(F)(F)F)cc(C(F)(F)F)c3)C2)C1 the AC50 was 3.98 µM (active). In the case of CC(=O)OCC(=O)[C@]12OC(C)(C)O[C@@H]1C[C@H]1[C@H]3CC=C4C[C@@H](O)CC[C@]4(C)[C@H]3CC[C@]12C, the activity, negative = inhibition was 25.3% [at 11.4 µM]. For CCOC(=O)C1=NOC(CNC(=O)C2=NOC(CNC(=O)c3c(-c4ccccc4Cl)noc3C)C2)C1 (stereo not given), the AC50 was “inactive”. With FC(F)(F)c1cccc(N2CCN(CC3CC4C=CC3C4)CC2)c1 (stereo not given) the AC50 was 2.51 µM (active). With CCC[C@H]1C[C@H](C(=O)N[C@H]([C@@H]2O[C@H](SC)[C@@H](O)[C@H](O)[C@@H]2O)[C@H](C)O)N(C)C1 the AC50 was “inactive”. In the case of COc1cc(-c2nnc(COC(=O)c3c4c(nc5ccccc35)CCCC4)o2)cc(OC)c1OC, the AC50 was “inactive”. CC(C)c1ccc(N(C(=O)C(F)(F)F)C(C(=O)NC2CCCCC2)c2ccncc2)cc1 (stereo not given) was tested, and the AC50 was “inactive”. For O=C(OC1CCN(c2ccc([N+](=O)[O-])cc2)CC1)c1ccccc1, the AC50 was “inactive”. In the case of CN(C)Cc1ccccc1-c1ccc2ncnc(NC3CCNCC3)c2c1, the AC50 was 10 µM (active). In the case of Cc1ccc(C(=O)N/N=C\c2cccn2C)cn1, the AC50 was “inactive”. For CN(C)c1ccc(-c2ccc3ncnc(NC4CC4)c3c2)cc1, the AC50 was “inactive”. With COc1ccc(-n2c(=O)c(-c3cccs3)nc3cnc(Oc4ccccc4)nc32)cc1 the AC50 was “inactive”. In the case of Cc1c(Cl)cnc(NC(=O)COC(=O)CCS(=O)(=O)c2ccccc2)c1Cl, the AC50 was “inactive”. In the case of O=C(O)/C=C\c1cnc[nH]1, the AC50 was “inactive”. In the case of COCCn1c(=O)c(C)nc2cncnc21, the AC50 was “inactive”. Cc1ncc([N+](=O)[O-])n1CCOC(=O)NC(NCc1ccccc1)C(Cl)(Cl)Cl (stereo not given) was tested, and the AC50 was “inactive”. For CSCC[C@@H]1NC(=O)C/C=C\[C@@H](C)COC(=O)[C@@H](C)COC1=O, the activity, negative = inhibition was 16.4% [at 11.4 µM]. With COc1ccc(S(=O)(=O)N2CCC(C(=O)NCC3CCCO3)CC2)cc1C (stereo not given) the AC50 was “inactive”. O=C(c1ccc(Oc2ccc(C(F)(F)F)cn2)cc1)N1CCN(c2ccccc2)CC1 was tested, and the AC50 was “inactive”. With COc1cccc(-c2cc(NCc3ccc(OC)cc3OC)ncn2)c1 the AC50 was 12.6 µM (active). With O=C(CCc1ccccc1)NCc1cccnc1 the AC50 was “inactive”. In the case of C=CCn1c(Cc2c[nH]c3ccccc23)nnc1SCC(=O)NCc1ccccc1, the AC50 was 15.8 µM (active). With O=C(Nc1nnc(C2CC2)s1)c1ccncc1 the AC50 was “inactive”. O=C(CC1(O)CCCCC1)OC1CCCC1 was tested, and the activity, negative = inhibition was -5.94% [at 11.4 µM]. With COc1ccccc1-c1cc(Nc2ccn[nH]2)ncn1 the AC50 was “inactive”. For COc1ccc(/C=C/c2ccncc2)cc1, the AC50 was 8.91 µM (active). O=C(NC1CCCC1)c1cccnc1N1CCCCCC1 was tested, and the AC50 was “inactive”. In the case of O=C(Nc1ccc2ccccc2c1)[C@H]1C[C@@H]1[C@H](NP(=O)(c1ccccc1)c1ccccc1)c1ccccc1, the AC50 was “inactive”. CO[C@H]1C[C@@H](O[C@@H]2[C@H](C)[C@H](O[C@@H]3O[C@@H](C)C[C@@H](N(C)C)[C@@H]3O)[C@H](C)C[C@]3(CO3)C(=O)[C@H](C)[C@H](O)[C@H](C)[C@H](C)OC(=O)[C@@H]2C)O[C@@H](C)[C@H]1O was tested, and the AC50 was “inactive”. For CCOC(=O)c1c(NC(=O)CCCN2CCOCC2)sc2c1CC(C)(C)OC2, the AC50 was “inactive”. Cc1ccc(S(=O)(=O)N2CCN(Cc3ccccc3C(F)(F)F)CC2)cc1 was tested, and the AC50 was 10 µM (active). With COc1ccccc1-c1cc(N(C)Cc2ccco2)ncn1 the AC50 was 12.6 µM (active). With c1ncc(-c2ccc3c(c2)OCO3)c(NCCc2cnc[nH]2)n1 the AC50 was 2.51 µM (active). For CCc1c(O)nc(SCC(=O)NC(C)(C)C)n(-c2ccccc2)c1=O, the AC50 was “inactive”. O=C(Nc1ccc(-c2csc(-c3ccccc3)n2)cc1)c1ccccc1Cl was tested, and the AC50 was “inactive”. Compound C[C@]12CC[C@H]3c4ccc(O)cc4CC[C@@H]3[C@H]1CC[C@@H]2OC(=O)CCC1CCCC1 has an activity, negative = inhibition of 1.36% [at 11.4 µM]. For C/C(=N\NC(=O)c1ccc(Br)cc1)c1ccccc1, the AC50 was “inactive”. In the case of O=C(c1ccc([N+](=O)[O-])cc1)n1nc(-c2ccccc2)nc1NCc1ccccc1, the AC50 was “inactive”. N#CCCn1c(=O)c(CCc2ccccc2)nc2cnc(Oc3ccccc3)nc21 was tested, and the AC50 was “inactive”. Cc1cccn2c(=O)c(C=NCc3ccco3)c(Nc3ccc(SC(F)F)cc3)nc12 was tested, and the AC50 was “inactive”. For C[C@@H]1c2ccccc2CN1CC1=NCCN1, the AC50 was “inactive”.
